# Laboratory results taken from publication PMC4552634, “A New Set of Chemical Starting Points with Plasmodium falciparum Transmission-Blocking Potential for Antimalarial Drug Discovery” (PLoS ONE, 2015).
# The campaign covered roughly 13,000 compounds. About 3,200 (25%) showed an effect of 50% or more. The list shows a part of the results.
# System: P. falciparum stage V gametocytes
# Parameters: BacTiter-Glo ATP luminescence viability of purified stage V gametocytes in 384-well plates, per cent inhibition versus DMSO
# Settings: 48 h, 5 µM; inhibitor
row,SMILES,% Inhibition [%]
1,FC(F)(F)c1cccc(NC(=S)NN=Cc2ccccn2)c1 [TCMDC-123509],31.63
2,COc1ccc(-c2cnn3ccc(Nc4cc(OC)c(OC)c(OC)c4)nc23)cc1OC [TCMDC-134383],101
3,COc1cc(CCNC(=O)Cc2ccc3ccccc3c2)ccc1OCc1ccccc1 [TCMDC-137227],57.44
4,Cc1sc(NC(=O)c2ccc([N+](=O)[O-])cc2Cl)c(C(N)=O)c1C [TCMDC-125749],-6.756
5,C=C[C@H]1CN(CCCCCCC)CC[C@H]1CCN(C)c1ccnc2ccc(OC)cc12.O=C(O)C(=O)O [TCMDC-139276],8.689
6,O=C(/C=C/c1ccc(Cl)c(Cl)c1)NCCCCCN1CCCN(C(=O)Nc2cccc(F)c2)CC1 [TCMDC-135745],-38.92
7,COc1ccc(Nc2nccc(-c3c(-c4cccc(NC(=O)c5c(F)cccc5F)c4)nn4ccccc34)n2)cc1Cl [TCMDC-135970],-50.42
8,CC(C)(C)NC(=O)c1ccc(Oc2ccc(OC(F)(F)F)cc2)c(NC(=O)C(C)(C)C)c1 [TCMDC-137270],-22.87
9,CCC(C)(C)C1CCc2[nH]c3ccccc3c(=O)c2C1 (stereo not drawn) [TCMDC-125226],30.2
10,CCOC(=O)c1ccc(NC(=O)N(Cc2ccc(-c3ccc(CN4CCNCC4)cc3)cc2)C2CCN(Cc3ccccc3)CC2)cc1 [TCMDC-139651],101.9
11,Cc1cc2nc(-c3ccc(C(=O)NCCCc4ccccc4)cc3)[nH]c2cc1C [TCMDC-140429],-39.85
12,CCc1ccc(S(=O)(=O)Nc2cccc(CCN3CCC(N4CCCCC4)CC3)c2)cc1 [TCMDC-134077],77.96
13,CCNc1cc(C(=O)N[C@@H](Cc2ccccc2)[C@H](O)CNCC(C)C)cc(N2CCCC2=O)c1 [TCMDC-138888],11.22
14,Cc1cccc2nc(-c3ccc(-c4ccc(NC(=O)Nc5ccc(Cl)cc5)cc4)s3)[nH]c12 [TCMDC-133176],-22.37
15,COc1ccc2nccc([C@@H](O)CN3CCC(NC(=O)C(c4cc5ccccc5o4)N4CCC(Cc5ccccc5)CC4)CC3)c2c1 (stereo partly shown) [TCMDC-140997],26.99
16,Cc1[nH]c(C)c(-c2ccc(C(=O)c3ccc(Cl)cc3)cc2)c(=O)c1Br [TCMDC-137407],68.89
17,O=C(/C=C/c1ccc(Cl)c(Cl)c1)NCCCCCN1CCC(C(=O)Nc2ccc(Cl)c(Cl)c2)CC1 [TCMDC-136124],40.37
18,COc1ccc(NS(=O)(=O)c2ccc(Oc3nc(C)nc4sc5c(c34)CCCC5)cc2)cc1 [TCMDC-124337],4.693
19,CN1CCN(Cc2cccc(-c3ccc4c(Nc5ccc(Oc6ccccc6)cc5)ccnc4c3)c2)CC1 [TCMDC-138476],95.08
20,Cc1cc(N[C@@H](Cc2ccccc2)C(=O)Nc2ccccc2)nc(NCCc2cccnc2)n1 [TCMDC-134820],59.14
21,Cc1ccc(NS(=O)(=O)c2ccc(C(C)N3CCC(N4CCCCC4)CC3)cc2)cc1C (stereo not drawn) [TCMDC-133540],11.79
22,CCN1CCN(c2ccc(NC(=O)c3cc4c(C)nn(-c5ccccc5)c4s3)cc2C)CC1 [TCMDC-125105],8.854

row,SMILES,% Inhibition [%]
1,O=C(Nc1cccc(N2CCC(NCc3cccnc3)CC2)c1)c1cccc(C(F)(F)F)c1 [TCMDC-124649],-0.3933
2,Cc1ccc(-c2ccc3c(c2)C=C(C(=O)NC2CCN(CCNC(=O)c4cccs4)CC2)CCC3)cc1 [TCMDC-141949],-0.2388
3,COc1ccc(-c2ccc(CNCc3ccsc3)cc2)cc1S(=O)(=O)NCCN1CCCC1 [TCMDC-132283],107.3
4,COc1c(C2=CCN(CCCCNC(=O)c3ccc(-c4ccc(C#N)cc4)cc3)CC2)ccc2c1CCCC2 [TCMDC-138753],-8.55
5,COc1cc2cc(Cc3cnc(N)nc3N)ccc2c(OC)c1OC [TCMDC-138023],-6.286
6,CCCC(=O)Nc1ccc(OCCN(Cc2ccccc2OC(F)(F)F)c2ccc(C(F)(F)F)c(C#N)c2)cc1 [TCMDC-132791],22.95
7,c1cc(CN2CCN(CCN3CCOCC3)CC2)cc(-c2ccc(-c3nc4ccccc4[nH]3)cc2)c1 [TCMDC-133939],-22.81
8,Cc1cc(Nc2ccccc2)nc(Nc2ccccc2)n1 [TCMDC-124214],11.37
9,COc1ccc(C2CC(c3cccs3)=NN2C(=O)CNc2cccc(C#N)c2)cc1OC (stereo not drawn) [TCMDC-125050],-31.46
10,CCC(C)(C)n1c(C)cc2c3c(N)nc(N)nc3ccc21 [TCMDC-137307],10.01
11,COc1ccccc1N1CCN(CCCCN(C(=O)Nc2cccc(Cl)c2)C(=O)Nc2cccc(Cl)c2)CC1 [TCMDC-131986],-74.5
12,O=C(Nc1ccc(OCc2ccccc2)cc1)c1nc2ccccc2nc1Cl [TCMDC-124732],4.904
13,NC(=O)COc1c(C2CCN(CCCCNC(=O)c3ccc(-c4ccc(Cl)cc4)c(O)c3)CC2)ccc2c1CCCC2 [TCMDC-133379],84.67
14,CC(C)c1cccc(OCC2CCN(c3ncc(C(=O)Nc4ccccc4)cc3Cl)CC2)c1 [TCMDC-134262],5.5
15,O=C(Nc1cccc(C(F)(F)F)c1)c1ccc(S(=O)(=O)NC2CCN(CC3CCCCC3)C2)cc1 (stereo not shown) [TCMDC-132772],86.66
16,Cc1sc(C)c(CNCCCNc2cc(=O)c3ccccc3[nH]2)c1Br [TCMDC-140765],-54.98
17,Nc1ncc(-c2ccc(F)cc2)c2ccc(-c3cccc(F)c3)cc12 [TCMDC-134502],-15.75
18,O=C(/C=C/c1ccc(Cl)c(Cl)c1)NCCCCCN1CCCN(C(=O)Nc2ccc(Cl)c(C(F)(F)F)c2)CC1 [TCMDC-135762],-47.47
19,O=C(/C=C/c1ccc(Cl)c(Cl)c1)NCCCCCCN1CCCN(C(=O)Nc2ccc(F)c(Cl)c2)CC1 [TCMDC-135940],14.82
20,COc1cc(CNC[C@@H](O)[C@H](Cc2ccccc2)NC(=O)c2cc(OC(C)C)cc(N3CCCCS3(=O)=O)c2)cc(OC)c1 [TCMDC-134525],23.04
21,Fc1ccc(OC2CN(c3nccc(NCc4ccccc4Cl)n3)C2)cc1 [TCMDC-135110],91.97
22,O=C(/C=C/c1ccc(Cl)c(Cl)c1)NCCCCCCN1CCCN(C(=O)Nc2cc(Cl)cc(Cl)c2)CC1 [TCMDC-135936],-15.47

row,SMILES,% Inhibition [%]
1,O=C(c1ccc(Cl)cc1)C1CCN(CCCOc2ccc3c(c2)CCNCC3)CC1 [TCMDC-141781],60.35
2,CN(c1cc(NC(=O)c2cccs2)ccn1)C1CCN(Cc2ccccc2)CC1 [TCMDC-135006],1.42
3,COc1cccc(OC)c1OCCCON1C(N)=NC(N)=NC1(C)C [TCMDC-131731],5.866
4,O=C(COc1ccccc1)N(Cc1ccc(-c2ccc(CNC3Cc4ccccc4C3)cc2)cc1)C1CCNCC1 [TCMDC-141450],110
5,Oc1cc(Nc2ccnc3cc(-c4cccc(CN5CCOCC5)c4)ccc23)c(F)cc1Cl [TCMDC-138434],12.33
6,CN1CCC(NC(=O)c2cccc(Nc3cc(Nc4cccc(Br)c4)ncn3)c2)CC1 [TCMDC-124773],-81.1
7,N=C(NCC1CC1c1ccccc1)c1cccc(C(=N)NCC2CC2c2ccccc2)n1 (stereo not drawn) [TCMDC-137456],113.7
8,Cc1cccc2[nH]c(-c3cccc(-c4cccc(NC(=O)C(C)CN(C)C)c4)c3)nc12 (stereo not shown) [TCMDC-137110],-50.7
9,O=C(Nc1cccc(-c2ccc(-c3nc4ccc(C(F)(F)F)cc4[nH]3)cc2)c1)c1csnn1 [TCMDC-136905],5.589
10,CC(C)(C)c1nn(-c2ccccc2)c2[nH]c(=O)c(CNCc3ccc4c(c3)OCO4)cc12 [TCMDC-123910],11.81
11,CN(CCCc1c[nH]c2ccccc12)CCC1CCC(NC(=O)/C=C/c2ccc(Cl)c(Cl)c2)CC1 (stereo not shown) [TCMDC-139449],-10.77
12,CN1CCN(CCCN(Cc2cccc(-c3ccc(CNCc4ccc5c(c4)OCO5)cc3)c2)C(=O)CCC2CCCC2)CC1 [TCMDC-140557],65.31
13,CC(C)(C)CCN1CCC(NC(=O)c2ccc(-c3cccc(C(F)(F)F)c3)s2)CC1 [TCMDC-134322],-68.21
14,OC(CNCCCCCCNCC(O)c1ccc(Cl)c(Cl)c1)c1ccc(Cl)c(Cl)c1 (stereo not shown) [TCMDC-141987],99.2
15,Cc1nc(-c2cccc(C(F)(F)F)c2)n2nc(Nc3ccc(OCCN4CCCC4)cc3)ncc12 [TCMDC-138911],108.6
16,Cc1cc(F)ccc1-c1nc(Nc2ccncc2)c2ccn(C)c2n1 [TCMDC-141231],-13.59
17,Cc1[nH]c(C)c(-c2ccc(C(=O)c3ccccc3)cc2)c(=O)c1Br [TCMDC-137419],74.6
18,N#CC(c1ccc(F)cc1)c1ccc2c(C(F)(F)F)cc(C(F)(F)F)nc2n1 (stereo not shown) [TCMDC-123761],-46.13
19,CCNC(=O)Nc1ccc(N(C)c2ccnc(NC3CC3)n2)cc1 [TCMDC-138763],40.84
20,Cc1cccc2[nH]c(-c3cccc(-c4ccc(NC(=O)Nc5ccsc5)cc4)c3)nc12 [TCMDC-133211],22.09
